Compounds with a hit are over-represented: about 5% of the library has one in this group of screens.
PREPL inh – inhibitors of human prolyl oligopeptidase-like enzyme PREPL | actives 0.68% (n = 320,000) | recombinant PREPL, fluorescence polarization activity-based probe | AID 2751 | Q4J6C6 | inhibition, % at 5.96 µM; in the data active = inhibition above about 43%;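 also: 0% = enzyme with DMSO and 100% = wells lacking enzyme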
CHT PAM – allosteric activators of human choline transporter CHT. CHT-expressing cells, membrane potential dye, choline EC20; hits give high values; LV-AA mutant CHT in HEK293 cells. actives 0.49% (n = 310,000). B-score at 10 µM. Q9GZV3;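 active = initial fluorescence not abnormally high and integrated response B-score, plate-corrected, over 3 SD above library mean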
AI-2 QS modul – modulates the Vibrio harveyi AI-2 quorum sensing system. activity change, % at 7.5 µM. actives 0.4% (n = 300,000). Vibrio harveyi JMH597 AI-2 luminescence/OD600 ratio, 9 h; hits give low values; strain lacks LuxN and CqsS sensors; 0 = neutral-control median; in the data active = activity change below about -75%, passing the limit was not always enough;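 also: luminescence divided by OD600 gain over 9 h not by final OD600 alone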
ALR H2O2 inh – blocks human ALR sulfhydryl oxidase activity; P55789; purified ALR, DTT oxidation, H2O2 HRP-luminol luminescence; inhibition, % (concentration not given with the values); actives 3.8% (n = 290,000);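 active = mean replicate inhibition above about 79%, with every replicate also reaching it, limit read from the data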
Target sequence (P55789 whole entry, looked up): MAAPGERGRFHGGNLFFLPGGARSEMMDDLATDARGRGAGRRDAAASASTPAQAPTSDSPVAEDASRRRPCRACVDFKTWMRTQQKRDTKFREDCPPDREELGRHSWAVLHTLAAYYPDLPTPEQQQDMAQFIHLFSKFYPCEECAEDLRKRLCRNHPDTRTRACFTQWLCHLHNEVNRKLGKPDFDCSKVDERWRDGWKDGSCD
CHT block – human CHT choline transport inhibition; Q9GZV3; CHT-expressing cells, membrane potential dye, choline response; hits give low values; B-score at 10 µM; actives 0.86% (n = 310,000); AID 488975;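 active = B-score over 3 SD under the library average, and starting fluorescence ratio not unusually high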;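 also: choline stimulus applied at its EC90 after an EC20 pre-addition; B-score computed on integrated fluorescence ratio after choline addition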
Active calls of the source: *; i = inactive; x = no result given.

SMILES | PREPL inh | CHT PAM | AI-2 QS modul | ALR H2O2 inh | CHT block
O=C(Nc1cccc(F)c1)c1cccnc1N1CCOCC1 | -3.9 | i | 13.5 | 85.4* | i
CC1(OC(=O)CCc2ccccc2)C(=O)C=C2C=C(c3ccc(C#N)cc3)N(C3CCCC3)C=C2C1=O (centres undefined) | 15.8 | i | 34.4 | -18.2 | i
CCC(=O)N1CCc2cc(S(=O)(=O)CCC(=O)Nc3ccc(C)cn3)ccc21 | 7.9 | i | 11.6 | 98.8* | i
N#Cc1ccc(C(=O)NC(=S)N2CCN(C=O)CC2)cc1 | 16.1 | x | x | x | x
Cc1ccc(C(=O)N2CCN(S(=O)(=O)c3sc(C(=O)O)c(C)c3C(=O)O)CC2)s1 | 8.1 | x | x | 8.5 | x
COc1ccc(Oc2c(C)nc(SCC(=O)c3ccc(Cl)cc3)[nH]c2=O)cc1 | 3.9 | i | 3.4 | 88.4* | i
CN(C)/N=C/c1ccc(/C=N/NC(N)=S)o1 | -0.7 | i | x | 98.9* | i
CC(C)(C)c1csc(NC(=O)c2ccc3nccnc3c2)n1 | 8.9 | i | 11.6 | 10.6 | i
CN1/C(=C/C=N/n2cnnc2)C(C)(C)c2ccccc21 | 5.5 | i | 29.4 | 94.2* | i
O=C(/C=C/c1ccccc1[N+](=O)[O-])OCC(=O)c1ccccc1 | 2.6 | i | -32.1 | 1.1 | i
CCOCCCNC(=O)CSCc1nc(-c2ccc(SC)cc2)oc1C | 1.4 | i | 18.9 | x | i
CC(C)CC(=O)NC(=S)Nc1ccccc1N1CCCC1 | 1.3 | i | 12.4 | 44.1 | i
CCN(CC)CCn1c2c(c(SCC(=O)Nc3cccc4ccccc34)nc1=O)CCC2 | 23.4 | i | 22.3 | 97.1* | i
CCCCn1c(N)c(N(CC)C(=O)c2cccc(S(=O)(=O)N3CCN(C)CC3)c2)c(=O)[nH]c1=O | 10.0 | i | 10.6 | -1.6 | i
Clc1ncnc2scc(-c3ccccc3)c12 | -6.4 | i | 0.2 | -3.9 | i
COCCN(CCOC)S(=O)(=O)c1ccc(C(=O)Nc2nc(C)c(C(C)=O)s2)cc1 | -2.6 | i | 15.5 | 99.7* | i
O=C(CSc1nnc2ccccn12)NNC(=O)c1ccc(F)cc1 | -9.3 | i | 14.1 | -3.2 | i
COc1ccc(N2CCN(CCCNC(=O)C3(S(=O)(=O)c4ccc(Cl)cc4)CC3)CC2)cc1 | 39.5 | i | 26.6 | 85.5* | i
O=C(CCCOc1ccccc1)N1CCN(C(=O)c2ccco2)CC1 | 5.7 | i | 25.6 | -14.3 | i
Cc1nccn1Cc1ccccc1 | 26.2 | i | 9.5 | -29.7 | i
C=C(C)Cn1c(-c2cccc([N+](=O)[O-])c2)n[nH]c1=S | 13.8 | i | 14.4 | 62.4 | i
COC(=O)/C(C#N)=C/c1c(N2CCCCCC2)nc2c(C)cccn2c1=O | x | x | 20.7 | x | x
COc1ccc(N2CCN(c3ccc(NC(=O)/C=C\C(=O)O)cc3)CC2)cc1 | 25.1 | i | 26.5 | 83.2* | i
O=C(O)c1[nH]c2ccccc2c1NS(=O)(=O)Cc1ccccc1 | 0.0 | i | 12.2 | 98.6* | i
COc1cc(/C=N/NC(=O)CSc2cc(C)c(Br)cc2C)ccc1O | -9.8 | i | 14.0 | 49.2 | i
SMILES | PREPL inh | CHT PAM | AI-2 QS modul | ALR H2O2 inh | CHT block
Cc1c(Br)c(O)c(Br)c2sc(=O)oc12 | 11.2 | i | x | 33.5 | -8.16*
COc1ccc(-c2cc(N)n(S(=O)(=O)c3c(F)c(F)c(F)c(F)c3F)n2)cc1OC | -1.8 | i | -5.7 | 29.5 | -7.7*
CCNc1nc(=S)nc(NCc2ccccc2)[nH]1 | -7.3 | i | 17.1 | -0.3 | i
CCc1ccc(-c2nc(CS(=O)CC(=O)O)c(C)o2)cc1 (centres undefined) | 2.3 | i | 18.2 | 99.3* | i
Cc1ccc(-c2nnn(CC(=O)N(CCN3CCOCC3)C(C(=O)NC(C)(C)C)c3ccc(C)o3)n2)cc1 (centres undefined) | 7.6 | i | 10.5 | -0.7 | i
Cc1ccc(NC(=O)CN(C)C(=O)c2cccc(S(=O)(=O)NCc3ccccc3)c2)cc1 | -4.6 | i | 28.7 | -8.8 | i
Cc1cccc(N2CCN(Cc3cc(=O)n4ccsc4n3)CC2)c1C | 1.2 | i | 11.9 | 2.5 | i
Cc1cc(/C=N/NC(=O)c2c(Br)cnn2C)c(C)n1-c1cccc(Br)c1 | 13.2 | i | 10.7 | 4.8 | i
CCO[C@H]1OC(C(=O)NC2CC2)=C[C@@H](c2coc3ccccc3c2=O)[C@@H]1CCCO | 0.3 | i | 19.2 | x | i
Fc1ccc(-c2noc(-c3ccc4c(c3)CCO4)n2)cc1 | 16.0 | i | 15.5 | 0.6 | i
O=C(CCl)N(Cc1cc(=O)[nH]c2ccccc12)c1ccccc1 | -0.7 | i | 5.4 | 95.5* | i
COc1ccc(C2N(C(=O)CN3CCCC3)CCCN2S(=O)(=O)c2ccccc2)cc1 (centres undefined) | -9.4 | i | x | -1.3 | i
COc1ccc(-c2nc(CS(=O)CC(=O)NCc3ccc4c(c3)OCO4)c(C)o2)cc1OC (centres undefined) | 0.6 | i | 20.9 | 98.8* | i
Cc1cc(/C=C(\C#N)c2nnc(N3CCOCC3)n2-c2ccccc2)c(C)n1-c1ccccc1 | 14.8 | i | 1.2 | -2.4 | i
CS/C(=C\[N+](=O)[O-])Nc1ccccc1 | -3.8 | i | 2.8 | 79.9* | i
Cc1ccc(N2NC(=O)/C(=C/c3ccc(-c4ccc(Cl)c(C(=O)O)c4)o3)C2=O)cc1 | 9.8 | i | 12.2 | 98.6* | i
O=C1c2cccc([N+](=O)[O-])c2C(=O)N1C1CCCCC1 | -1.8 | i | 11.6 | 97.8* | i
Cc1ccc(-c2csc3ncn(CC#N)c(=O)c23)cc1C | 15.8 | i | 23.0 | -8.2 | i
COc1ccc(C(=O)N2CCN(C)C(=O)[C@@H]2C)cc1OC1CCN(C(C)=O)CC1 | -7.2 | i | 15.8 | -3.7 | i
COc1ccc(CNC(=S)Nc2ccc(-c3ccccc3)cc2)cc1 | -22.9 | i | 24.9 | 95.3* | i
O=C(NC1CCSc2ccccc21)c1c(F)cccc1Cl (centres undefined) | 3.0 | i | 17.8 | 8.1 | i
COc1ccc(NC(=O)CSc2ccc3c(c2)OCCO3)cc1 | 5.6 | x | x | 98.2* | x
CC1CN(C2=NC(=O)/C(=C/c3ccncc3)S2)CC(C)O1 (centres undefined) | 9.3 | i | 16.6 | x | i
CC1CCC2(CC1)NC(=O)N(CC(=O)NCc1ccc(Cl)cc1)C2=O (centres undefined) | 1.4 | x | x | 1.5 | x

Assay outcomes as filed in PubChem.
